Source: PubChem BioAssay AID602387 (Sanford-Burnham Center for Chemical Genomics, 2012)
Screen size: about 2,300 compounds; about 30 (1%) were called active.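 How the source made its calls: active means activation of at least 30% at 10 µM; inactive means the rest.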 Not all results are given here.

Experiment: beacon detection-step fluorescence artefacts – biochemical, fluorescent molecular beacon, single concentration, artefact control for DNMT1 inhibitor project, confirmation (AID 602387);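 further: DNMT1 catalytic domain with a HinP1I cleavage step and a FAM/dabcyl DNA beacon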
Conditions: DNMT1 molecular beacon spectral interference counterscreen, fluorescence 485/520; at 10 µM; hits give high values

Row | Structure (SMILES) | activation (fluorescence interference)
1 | C=CCn1c(=NC(=O)c2ccc(S(=O)(=O)N3CCCC3)cc2)sc2cc(NC(C)=O)ccc21 | -2.75% (inactive)
2 | O=C(COc1ccc([N+](=O)[O-])cc1)Nc1ccc(N2CCCC2)cc1 | 4.14% (inactive)
3 | COc1ccc(/C=C2\SC(=N)N(c3ccc(F)cc3)C2=O)cc1 | 2.19% (inactive)
4 | CCN(C(=O)CSc1nc(N)cc(=O)[nH]1)C1CCS(=O)(=O)C1 (stereo not drawn) | 2.08% (inactive)
5 | NC1=CC(=O)C(=O)c2cccnc21 | 34.8% (active)
6 | CC(=O)c1ccc(NC(=O)c2ccc3c(Cl)c4c(nc3c2)CCCC4)cc1 | -4.05% (inactive)
7 | O=C(CCNC(=O)c1ccccc1)NN=Cc1ccc(Br)o1 | 2.53% (inactive)
8 | COC(=O)CCCCC1=CCC2C(=O)C=C(O)C2C1 (stereo not drawn) | 10.1% (inactive)
9 | CCOC(=O)c1cccc(NC(=O)C2CCCN(S(=O)(=O)c3cnc[nH]3)C2)c1 (stereo not drawn) | 2.94% (inactive)
10 | C=CC1=C(C(=O)O)N2C(=O)[C@@H](NC(=O)/C(=N\OCC(=O)O)c3csc(N)n3)[C@H]2SC1 | 7.32% (inactive)
11 | C/C(=N\Nc1ccc(S(N)(=O)=O)cc1[N+](=O)[O-])c1cccs1 | 0.04% (inactive)
12 | CCOC(=O)c1c(NC(=S)NC(=O)/C=C/c2cccs2)sc(C)c1C | 2.75% (inactive)
13 | Cc1ccc(/C=C/C(=O)Nc2ccc([N+](=O)[O-])c(NC(=O)/C=C/c3ccc(C)o3)c2)o1 | -0.1% (inactive)
14 | c1coc(-c2nc3nc4ccccc4n3nc2-c2ccco2)c1 | 0.5% (inactive)
15 | C=CCn1c(=S)[nH]c2scc(-c3ccco3)c2c1=O | -3.16% (inactive)
16 | O=C(Oc1ccc(-c2nc(-c3ccccn3)no2)cc1)c1ccccc1 | -1.62% (inactive)
17 | Nc1cc2c(cc1Br)-c1ccc(F)cc1C2=O | -1.05% (inactive)
18 | CCC/C=C(\CCC)C(NC(=O)Cc1ccccc1)c1ccc(C(=O)OC)cc1 (stereo not drawn) | 2.66% (inactive)
19 | O=C1CCCC(O)=C1C=NCCc1ccccc1 | 5.41% (inactive)
20 | COc1ccc(OCC(=O)NNC(=O)c2ccc(-c3ccccc3)cc2)cc1 | 1.59% (inactive)

Row | Structure (SMILES) | activation (fluorescence interference)
21 | COc1ccc(C(=O)OCC(=O)Nc2cccc(C(C)=O)c2)cc1OC | 8.78% (inactive)
22 | CC1(C)Cc2nc3sc4c(SCC(=O)NC(c5ccccc5)c5ccccc5)ncnc4c3cc2CO1 | 1.08% (inactive)
23 | CSc1ccc(CNC(=O)c2ccc(NC(=O)C3=CSCCO3)cc2)cc1 | 4.08% (inactive)
24 | O=C(NNc1ccccn1)c1ccc(Cl)nc1 | 1.8% (inactive)
25 | CCc1ccc(NC(=O)CS(=O)CC(=O)NCCCc2ccccc2)cc1 (stereo not drawn) | 2.85% (inactive)
26 | CS(=O)(=O)c1ccc2c(c1)SC1=NC(=O)/C(=C/c3ccco3)C(=N)N12 | 1.32% (inactive)
27 | CCN1C(=O)c2cccc3c(N)ccc1c23 | 6.17% (inactive)
28 | Cc1ccc2[nH]c(=O)c(-c3nc4c(C)cccn4c3NCc3ccco3)cc2c1 | -3.31% (inactive)
29 | COc1cccc(C(=O)Nc2ccc(N3CCCC3)cc2)c1 | 5.04% (inactive)
30 | CCOC(=O)/C(C#N)=C/c1ccc(OCC(=O)Nc2ccccc2)c(OC)c1 | 6.65% (inactive)
31 | Oc1c(C(c2ccco2)N2CCC3(CC2)OCCO3)sc2ncnn12 (stereo not drawn) | 3.04% (inactive)
32 | COc1ccc(NC(=O)CN(C)C(=O)c2cc(C3CC3)nn2-c2ccccc2)cc1 | 0.09% (inactive)
33 | Cc1ccc2cc(C)c(N3CCC(C)CC3)nc2c1 | 2.52% (inactive)
34 | CCOc1ccc(CN2CCC(n3nccc3NC(=O)C3CC3)CC2)cc1CO | 3.5% (inactive)
35 | COc1ccc2[nH]c(=O)c(-c3noc(-c4ccc(F)cc4)n3)cc2c1 | -3.37% (inactive)
36 | COc1ccc(-n2c(SCC(=O)Nc3sc4c(c3C#N)CCCC4)nnc2-c2ccc(O)cc2)cc1 | 1.12% (inactive)
37 | CCOc1cc(NC(=O)c2ccco2)c(OCC)cc1NC(=O)COc1ccccc1 | -8.28% (inactive)
38 | COc1ccc2sc(-c3ccc(S(C)(=O)=O)cc3)c(-c3ccc(C(N)=O)cc3)c2c1 | 4.53% (inactive)
39 | O=C(c1ccc(CS(=O)(=O)c2ccccc2)o1)N1CCN(c2ccccc2)CC1 | -0.52% (inactive)
40 | COc1ccc2c(c1)c(=O)c(C(=O)c1ccc(Cl)cc1)cn2CC(=O)Nc1ccc(F)cc1 | -1.8% (inactive)

Row | Structure (SMILES) | activation (fluorescence interference)
41 | NC(CSC(c1ccccc1)(c1ccccc1)c1ccc(-c2ccccc2)cc1)C(=O)O (stereo not drawn) | 5.09% (inactive)
42 | O=C(Cn1nnc(-c2ccccc2)n1)N/N=C/c1ccc(-c2ccc(Cl)cc2)o1 | 3.12% (inactive)
43 | O=C(c1cccs1)N1CCC(c2nc3ccccc3s2)CC1 | 4.65% (inactive)
44 | O=C(CCN1C(=O)C2C3C=CC(C3)C2C1=O)Nc1ccccc1F (stereo not drawn) | 1.81% (inactive)
45 | CN(CCOc1ccccc1)C(=O)c1cc(-c2ccco2)nc2ccccc12 | 3.34% (inactive)
46 | N#Cc1ccccc1CN1C(=O)S/C(=C/c2cccn2-c2cccc(C(=O)O)c2)C1=O | 1.4% (inactive)
47 | O=C(COC(=O)CCC(=O)c1cccs1)NCc1ccco1 | 2.99% (inactive)
48 | Cc1ccc(-c2cc(C(=O)NCc3cn(C)nc3C)c3cc(Br)ccc3n2)cc1 | 2.74% (inactive)
49 | CC1(C(=O)NS(=O)(=O)c2ccccc2)CCN1C(=O)C/C=C/c1ccccc1 (stereo not drawn) | -0.14% (inactive)
50 | O=C(CSc1nc2ccccc2c(=O)[nH]1)Nc1nc(-c2ccc(Br)cc2)cs1 | 1.36% (inactive)
51 | O=C(Nc1cccc(-c2nc3ccccc3[nH]2)c1)c1ccc(C(=O)Nc2cccc(-c3nc4ccccc4[nH]3)c2)cc1 | -6.94% (inactive)
52 | CCOC(=O)N1CC=C2C(C#N)=C(N)C(C#N)(C#N)[C@H](c3cccs3)[C@H]2C1 | 9.6% (inactive)
53 | Cc1ccccc1-n1cc(CNC(=O)CC2C(=O)NCCN2C/C=C/c2ccccc2)cn1 (stereo not drawn) | 1.73% (inactive)
54 | O=c1[nH]c(/C=C/c2cccc(Br)c2)nc2ccccc12 | -5.42% (inactive)
55 | Cc1ccccc1NC(=O)CN1C(=O)N/C(=C\c2cccn2-c2cccc(C(=O)O)c2)C1=O | -2.61% (inactive)
56 | NNc1cccc(C=Cc2ccccc2)cc1=O | -0.89% (inactive)
57 | CCOC(=O)C(NC(=O)CC(C)C)(Nc1sc2c(c1C(N)=O)CCCC2)C(F)(F)F (stereo not drawn) | 6.15% (inactive)
58 | CCCCNC(=O)CCn1c(=O)c2ccccc2n(Cc2cc(C)ccc2C)c1=O | 1.75% (inactive)
